Source: ChEMBL document CHEMBL3988442, “University of Dundee, Small-Polar-MMV Screening Library” (2021)
Among all 48,000 compounds or so, about 13,000 (27%) showed an effect of 50% or more. Some of the results follow.

The compounds below were run on Wolbachia pipientis (assay: Anti-Wolbachia Cell-Based Screen). Settings: 5 µM.
Type: functional
Design: scale not given: in the data most compounds retested in dose-response had high values

How did the “Percent Effect” value turn out when `CCNC(=O)CCC(=O)NC(C)Cc1ccccc1Br` (stereo not given) was run?
The value was 15.31%.

With `N#Cc1cnc2ccccc2c1N1CCNCC1` as the compound, how does the “Percent Effect” value read?
The value was -0.76%.

How did the “Percent Effect” value turn out when `Cc1nn(C)c2ncc(S(=O)(=O)N3CCCN4CCCC4C3)cc12` (stereo not given) was run?
The value was -8.04%.

How did the “Percent Effect” value turn out when `CC(C)n1[nH]c(=O)c2c1NC(=O)CSC2c1ccc(OCC(N)=O)cc1` (stereo not given) was run?
Its value is 116.2%.

Which “Percent Effect” value does the source give for `COc1cccc(C2SCC(=O)Nc3ccsc32)c1` (stereo not given) here?
Its value is -17.04%.

`COc1cc(OC)cc(C2SCC(=O)Nc3ccsc32)c1` (stereo not given) was tested. Which “Percent Effect” value did it give?
The value was -4.704%.

How did the “Percent Effect” value turn out when `CC(C)n1[nH]c(=O)c2c1NC(=O)CSC2c1cccc(OCC(N)=O)c1` (stereo not given) was run?
The value was 107.3%.

Which “Percent Effect” value does the source give for `CCN1CCC2(CCC1=O)CN(c1ccnc(SC)n1)CCN2C` (stereo not given) here?
Its value is -2.766%.

Which “Percent Effect” value does the source give for `Cc1cc(CC(=O)N2CCN(CC(C)C)[C@@H]3CS(=O)(=O)C[C@@H]32)ccc1F` here?
Its value is -16.98%.

With `CC1=N[C@@]2(CC[C@@H]3CN(CC(C)C)C[C@@H]32)C(=O)N1` as the compound, how does the “Percent Effect” value read?
The value was -12.28%.

`CCC1=N[C@@]2(CC[C@@H]3CN(CC)C[C@@H]32)C(=O)N1C` was tested. Which “Percent Effect” value did it give?
Its value is 107.7%.

For `COc1ccc(C(=O)C2CCCN(Cc3ccncc3)C2)c(OC)c1` (stereo not given), which “Percent Effect” value is on record?
Its value is -2.027%.

`COc1ccc(Cl)cc1CC(=O)N1CCN(CC(C)(C)O)CC1` was tested. Which “Percent Effect” value did it give?
Its value is 104.9%.

For `Cc1oc(-c2ccco2)nc1CC(=O)N1CCN(CC(C)(C)O)CC1`, which “Percent Effect” value is on record?
The value was -7.111%.

Which “Percent Effect” value does the source give for `Cl.O=C(Cc1ccc(F)cc1)N1CCN(CC(O)C2CC2)CC1` (stereo not given) here?
The value was -12.59%.

For `Cc1c(CC(=O)N2CCN(CC(F)(F)F)CC2)nnn1-c1ccccc1`, which “Percent Effect” value is on record?
The value was -7.021%.

For `CCOCC(O)CN1CCN(C(=O)Cc2ccccc2Cl)CC1` (stereo not given), which “Percent Effect” value is on record?
Its value is -8.97%.

For `COc1ccc(Cl)cc1CC(=O)N1CCN(CC(C)O)CC1` (stereo not given), which “Percent Effect” value is on record?
Its value is 112.2%.

For `CCC1CNCc2cc3c(OC)ccc(OC)c3nc2O1` (stereo not given), which “Percent Effect” value is on record?
Its value is 82.52%.

`CCC1CNCc2cc3c(C)ccc(C)c3nc2O1` (stereo not given) was tested. Which “Percent Effect” value did it give?
The value was 108.6%.

With `OCCCN(CCc1cccc(F)c1)C1CC1` as the compound, how does the “Percent Effect” value read?
Its value is 110%.

`CN1C(=O)CC2(CCNCC2)c2ccccc21` was tested. Which “Percent Effect” value did it give?
Its value is -12.38%.

`CN1C(=O)C2(CCNCC2)c2cc(F)ccc21.Cl` was tested. Which “Percent Effect” value did it give?
The value was -10.96%.

For `COC(=O)N1CC2(CCNCC2)c2cc(Cl)ccc21.Cl`, which “Percent Effect” value is on record?
The value was 101.7%.

How did the “Percent Effect” value turn out when `CC(=O)N1CC2(CCNCC2)c2cc(Cl)ccc21.Cl` was run?
The value was 94.12%.

With `CC(=O)N1CC2(CCNCC2)c2cc(C)ccc21` as the compound, how does the “Percent Effect” value read?
The value was -30.16%.

How did the “Percent Effect” value turn out when `Cn1nc(-c2cccs2)cc1[C@H]1CN2CC[C@H]1C[C@@H]2CNS(C)(=O)=O` was run?
The value was -2.456%.

For `CC(Cn1ccnc1)NS(=O)(=O)c1ccc(C#N)c(Cl)c1` (stereo not given), which “Percent Effect” value is on record?
Its value is 2.375%.

How did the “Percent Effect” value turn out when `COc1cc(C2SCC(=O)Nc3ccsc32)cc(OC)c1OC` (stereo not given) was run?
The value was -0.744%.

With `CCOc1ccc(C2SCC(=O)Nc3c2c(=O)[nH]n3C(C)C)cc1` (stereo not given) as the compound, how does the “Percent Effect” value read?
The value was 112%.

How did the “Percent Effect” value turn out when `O=C1CSC(c2ccc(O)c(Cl)c2)c2c(n(C3CCOCC3)[nH]c2=O)N1` (stereo not given) was run?
Its value is 12.23%.

Which “Percent Effect” value does the source give for `CCOc1ccc(C2SCC(=O)Nc3c2c(=O)[nH]n3C(CC)CC)cc1` (stereo not given) here?
Its value is 117.7%.

For `CCCOc1ccc(C2SCC(=O)Nc3c2c(=O)[nH]n3C(C)C)cc1` (stereo not given), which “Percent Effect” value is on record?
Its value is 107.1%.

`O=C1CSC(c2ccsc2)c2c(n(C3CCOCC3)[nH]c2=O)N1` (stereo not given) was tested. Which “Percent Effect” value did it give?
Its value is 12.85%.

For `CC(C)COc1ccc(C2SCC(=O)Nc3c2c(=O)[nH]n3C(C)C)cc1` (stereo not given), which “Percent Effect” value is on record?
Its value is 105.8%.
